Screening data from PubChem BioAssay.
Rows were chosen to be rich in hits. Some 6.1% of all compounds tested hit in one or more screens of this group.
ERG Ets-DNA blk: qHTS for Small Molecule Inhibitors of the ERG Ets/DNA interaction | Transcriptional regulator ERG (Homo sapiens), P11308 | fluorescence polarization, His-ERG Ets domain / labelled DNA | Potency, µM (highest dose often 76.9 µM), for the others: at the highest dose FP activity, negative = inhibition, usual class: inhibitors | 370,000 compounds, 0.028% hits | AID 624246, 2012; active = well fitted inhibition curve with a large enough effect in the polarisation, with a control signal flat; the % refers to the polarisation;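 note: polarization taken with two DNA probes labelled with fluorescein and Texas red; potency is the fitted concentration of half-maximal effect; % of control where 0% means no effect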
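His-tagged ERG Ets domain (1 uM in the protein solution; 300mM KCl, 50mM Tris-HCl, 1mM EDTA, 1mM DTT, pH 7.5) received compound, then a probe mix of 5 nM fluorescein-DNA and 100nM Texas-615-DNA. Fluorescence polarization was read for both dyes.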
D1 antag: Antagonist of Human D 1 Dopamine Receptor: qHTS; HEK293 TREx D1 cells, calcium flux, dopamine EC80; hits give low values; D(1A) dopamine receptor (Homo sapiens), P21728; 360,000 compounds, 3.2% hits; activity change, negative = inhibition, % at 10 µM; in the data active = activity change below about -30%; note: % is set by controls: 0 for no effect and ±100 for the full control effect
Target sequence (P21728 whole entry, looked up): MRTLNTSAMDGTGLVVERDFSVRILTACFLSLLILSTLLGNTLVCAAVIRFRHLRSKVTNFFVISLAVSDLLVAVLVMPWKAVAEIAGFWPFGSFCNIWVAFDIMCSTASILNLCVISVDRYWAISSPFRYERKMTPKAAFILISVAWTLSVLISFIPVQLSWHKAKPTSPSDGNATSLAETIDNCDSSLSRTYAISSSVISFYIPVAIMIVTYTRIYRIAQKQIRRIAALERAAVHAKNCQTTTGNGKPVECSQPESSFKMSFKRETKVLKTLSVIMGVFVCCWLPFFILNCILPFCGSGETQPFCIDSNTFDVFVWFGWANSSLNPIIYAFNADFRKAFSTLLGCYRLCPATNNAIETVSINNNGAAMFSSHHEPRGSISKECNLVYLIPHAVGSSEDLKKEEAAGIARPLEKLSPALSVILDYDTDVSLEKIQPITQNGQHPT
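Kinetic fluorescence of a calcium dye serves as the read-out. D1-expressing Hek293 Trex cells, induced overnight at 30 C, are exposed to compound for 180 s before an EC80 dopamine addition, then read 180 s further.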
DRD3 agonist: qHTS of D3 Dopamine Receptor Agonist: qHTS | max activation, % | 410,000 compounds, 0.58% hits | D(3) dopamine receptor (Homo sapiens), P35462 | D3R DiscoveRx beta-arrestin cells, luminescence, 90 min; in the data active = max activation above about 30%; note: 0% is about no effect
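Cells at 1500/well, incubated overnight, then treated with pinned compounds (dopamine as control) for 90 min at 37 degrees C. DiscoveRx reagent added for 30 - 60 minutes at room temperature; luminescence read.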
D3 antag: qHTS of D3 Dopamine Receptor Antagonist: qHTS. D(3) dopamine receptor (Homo sapiens), P35462. D3R cells, DiscoveRx beta-arrestin luminescence, antagonist mode; hits give low values. max response, negative = inhibition, %. 360,000 compounds, 2.5% hits. AID 652054, 2013; in the data active = max response below about -50%; note: % is set by controls: 0 for no effect and ±100 for the full control effect
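Cells expressing the human receptor were seeded at 1500 cells/well, incubated overnight at 37 degrees C in 5% CO2, then exposed to library compounds with dopamine controls for 90 minutes at 37 degrees C before luminescent detection.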
D1 PAM: Potentiators of Human D1 Dopamine Receptor: qHTS; HEK293 TREx D1 cells, calcium flux, dopamine EC20 potentiation; potentiation, % at 10 µM; 360,000 compounds, 0.036% hits; AID 504651, 2011; in the data active = potentiation above about 30%; note: 0% is about no effect
D1 ag: Allosteric Agonists of the Human D1 Dopamine Receptor: qHTS | HEK293 T-REx D1 cells, calcium flux, agonist mode | activation, % at 2 µM | 360,000 compounds, 1% hits | AID 504660, 2011; in the data active = activation above about 30%; note: 0% is about no effect
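Agonism was scored from calcium flux recorded over 180 s (1 read/s) after pintool compound addition, following a 10-cycle baseline. Cells were inducible force-coupled HEK293 TREx D1, plated overnight at 30 C and loaded with no-wash calcium dye.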
Starred values were filed as active, the others as inactive; ? = inconclusive; nt = not tested or not shown; ! = a repeat was not active.

SMILES	ERG Ets-DNA blk	D1 antag	DRD3 agonist	D3 antag	D1 PAM	D1 ag
CN(CCc1cnn(C)c1)Cc1cn(C)nc1-c1ccc2c(c1)OCCO2	-15.5%	-10.3	-0.3	9.8	-0.4	1.0
O=C(O)/C=C/C(=O)c1ccc(O)cc1	2.9%	-7.3	-0.1	-15.6	5.5	4.9
COc1ccc(/C=C2/SC(=S)N(NS(=O)(=O)c3ccc(C)cc3)C2=O)cc1	12.0%	-47.4*	-7.7	-20.6	nt	6.0
C(=C\c1ccccc1)/CN1CCN(C(c2ccccc2)c2nnnn2C2CCCC2)CC1 (stereo not given)	nt	nt	-10.9	?	nt	nt
COc1ccc(N=C2S/C(=C\c3ccc(Cl)c([N+](=O)[O-])c3)C(=O)N2CCN(C)C)cc1	2.1%	-8.2	-4.3	-128.1*	-0.1	4.5
CCc1ccc(NC(=O)CCNS(=O)(=O)c2cccc3nonc23)cc1	1.2%	-29.1	-16.1	-63.3*	-1.2	0.8
O=C1C2CCCCN2C(=O)N1CCCCN1CCN(c2cccc(C(F)(F)F)c2)CC1 (stereo not given)	26.8%	nt	-25.8	-139.7*	nt	nt
O=C1CCN(Cc2cccnc2)CCN1[C@H](CO)Cc1ccccc1	3.4%	-4.9	-31.1	-66.8*	-0.6	1.0
O=C(Cc1ccc(NC(=O)C2CCN(C(=O)C3CC3)CC2)cc1)Nc1cccc(C(=O)N2CCCCC2)c1	-8.9%	nt	3.9	-1.2	nt	nt
CCOC(=O)C1=C(CN2CCN(c3cc(C)ccc3C)CC2)NC(=O)NC1c1ccccc1 (stereo not given)	1.1%	7.5	9.7	nt	1.9	1.9
CCn1ncc(C2=NOC(C(=O)Nc3cnn(C45CC6CC(CC(C6)C4)C5)c3)C2)c1C (stereo not given)	-1.0%	-24.5	-3.3	-10.4	-3.7	34.1*
Cc1cc(OC(=O)c2cccc([N+](=O)[O-])c2)c(C)cc1CN1CCOCC1	-5.1%	-9.0	2.5	14.2	0.1	8.3
Cc1ccc(-c2nc(CS(=O)CC(=O)NC3CC3)c(C)o2)cc1 (stereo not given)	2.1%	11.9	2.4	0.3	3.0	0.2
O=C(O)c1ccc(NC2=C/C(=N/S(=O)(=O)c3ccccc3)c3ccccc3C2=O)cc1	8.9%	16.5	-19.6	-91.6*	-2.9	0.5
Clc1cccc(OCCN2CCN(CCOc3cccc(Cl)c3)CC2)c1	-0.3%	-17.4	57.7*	-21.3	-15.3	3.5
CCOc1ccc(N/C(SC)=C(/C#N)C(N)=O)cc1	-0.8%	-51.6*	0.5	-53.3*	9.1	0.6
CCCOc1ccc(C(=O)NCC(c2cccs2)N(C)C)cc1 (stereo not given)	-2.7%	1.5	-3.1	-1.9	-12.5	3.3
c1ccc(N2CCN(c3nc(-c4ccccn4)nc4ccccc34)CC2)cc1	-7.7%	0.0	-11.5	-81.8*	3.4	0.9
Cc1cc(=O)n(CCCc2ccccc2)[nH]1	0.0%	-20.3	-6.1	-67.1*	-7.4	-1.3
CCOc1ccc(Cl)cc1CNCCCSc1nc(C)cc(C)n1	9.3%	-38.3*	-5.6	-17.4	-6.7	21.0
CCc1ccc(N2CC(C(=O)N/N=C/c3cc([N+](=O)[O-])ccc3O)CC2=O)cc1 (stereo not given)	13.3%	-0.2	-12.5	-62.9*	-1.9	1.5
CC(C)Cc1ccc(C(C)C(=O)Nc2ccc(O)cc2)cc1 (stereo not given)	13.3%	-67.5*	2.7	-3.3	5.0	82.9*
CN(C)c1ccc(/C=C/C=C2/SC(=S)N(c3ccccc3)C2=O)cc1	?	nt	-9.7	-66.6*	nt	nt
CC(=O)c1cccc(-c2ccnc3c2CC(C(=O)NCc2ccc(N4CCN(C)CC4)cc2)O3)c1 (stereo not given)	nt	nt	-13.7	3.1	nt	nt
CN(C)CCCNc1oc(-c2ccc(Cl)cc2)nc1S(=O)(=O)c1ccccc1	15.7%	nt	-28.6	-73.1*	nt	nt
SMILES	ERG Ets-DNA blk	D1 antag	DRD3 agonist	D3 antag	D1 PAM	D1 ag
Nc1ncnc2c1ncn2[C@@H]1O[C@H](CNCc2ccc(-c3cc(C(F)(F)F)ccc3Cl)o2)[C@@H](O)[C@H]1O	-2.1%	nt	-74.7	-75.8*	nt	nt
CN(C)c1nc(OCCOC(=O)c2ccccc2)nc(N(C)C)n1	-5.4%	0.2	9.0	34.3	-0.7	31.1*
COc1ccc(NC(=O)c2cccc3c(=O)c4c([nH]c23)CCCC4)cc1	0.1%	-32.9*	1.8	nt	-4.0	7.3
COc1ccc(N(CC(=O)N/N=C(\C)c2ccccc2)S(=O)(=O)c2ccccc2)cc1	-1.1%	10.8	4.6	15.1	-7.8	-0.5
Nc1c(C(=O)c2ccc(F)cc2)sc(Nc2ccccc2F)c1S(=O)(=O)c1ccc(Br)cc1	1.2%	-25.9	-10.1	nt	-2.7	82.8*
Nc1ccc(C(=O)OCC(=O)Nc2cc([N+](=O)[O-])ccc2F)cc1	28.1%	8.7	-2.8	-5.1	-4.3	3.1
O=C(c1ccc(F)cc1)N1CCCCC(Sc2nnnn2-c2ccccc2)C1=O (stereo not given)	-4.1%	-15.1	-4.8	-18.7	-5.0	4.7
Cc1nnsc1Sc1ccccc1	-5.3%	2.8	5.2	11.4	-4.2	3.5
COc1ccccc1Cn1c(C)c(C(=O)NCc2ccco2)sc1=O	nt	nt	2.1	-29.1	nt	nt
O=C1Nc2ccccc2C12OCCCCO2	-2.0%	-8.2	3.7	22.1	-0.7	4.5
Oc1[nH]c(=S)sc1C=C1N=c2ccccc2=N1	14.4%	-9.2	-4.8	-24.2	-4.0	1.4
COc1ccc(F)cc1-c1nc(N)nc(N)n1	-14.1%	nt	13.2	5.2	2.5	0.0
O=C(Cn1ccc2ccccc2c1=O)Nc1ccc2c(c1)OCO2	-1.4%	6.9	-10.2	3.0	-1.2	-3.7
COc1cc(CN2CCN(S(=O)(=O)c3ccccc3)CC2)cc(OC)c1OC	7.5%	1.1	7.4	19.1	-1.6	1.5
CCC(C)(C)n1nnnc1C(c1ccccc1OC)N1CCN(C(=O)c2ccco2)CC1 (stereo not given)	-10.3%	-3.6	31.5*	1.4	-7.5	5.7
COc1ccc(/C(N)=N/OC(=O)CCc2ccccc2)cc1OC	-3.4%	-30.7*	0.9	13.7	-5.2	-0.9
CCCN1CCN(CCCNC(=O)c2cc3c(s2)-c2c(C)cccc2OC3)CC1	-7.5%	-38.1*!	-10.3	?	-10.4	5.2
CCOC(=O)Cc1csc(NC(=O)CSc2nnc(C)n2C)n1	-2.3%	5.8	-2.3	15.0	0.8	3.4
CCOC(=O)C1CCN(CCC(=O)Nc2ccc(OC)cc2)CC1	-2.3%	5.5	-12.7	nt	-0.7	1.8
